This is a sample that favours compounds with a hit; in the whole collection about 0.45% have one here.
BCR signal inh: chronic active BCR signaling inhibition. Potency, µM (highest dose often 46.1 µM), usual class: inhibitors. 340,000 compounds, 0.05% hits. ABC-DLBCL IkBa-CBG/CBR reporter, luminescence ratio, 4 h; active = well fitted inhibition curve with a large enough effect in the signal ratio, with a control signal flat, not every such curve was filed as active; inconclusive = small, poorly fitted or top-dose-only effect, or effect the other way, or a change in a side signal; the % refers to the signal ratio
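Concentration-response series (up to 46 uM) were applied to TMD8 dual-reporter cells for 4 h at 37C with doxycycline. Green/red ratio, after filter-overlap correction, defined %Activity; red signal alone was normalised to basal cells and zero luminescence.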
B2AR arrestin: agonists driving beta-arrestin recruitment to human beta2-adrenergic receptor | 330,000 compounds, 0.02% hits | AID 492947 | Potency, µM (highest dose often 46.1 µM), actives largely listed as activators | beta-arrestin recruitment to beta2AR, cell-based reporter | P07550; note: nearly all actives have a fitted effect of over 65% in size
Anesthetic bind: candidate novel general anesthetic via apoferritin binding. P02791. apoferritin/1-aminoanthracene competitive binding, fluorescence. Potency, µM (top dose mostly 77.5 µM), usual class: inhibitors. 350,000 compounds, 0.074% hits. AID 485281; note: nearly all actives have a fitted effect of over 20% in size
Target sequence (P02791 2-175 limits assumed): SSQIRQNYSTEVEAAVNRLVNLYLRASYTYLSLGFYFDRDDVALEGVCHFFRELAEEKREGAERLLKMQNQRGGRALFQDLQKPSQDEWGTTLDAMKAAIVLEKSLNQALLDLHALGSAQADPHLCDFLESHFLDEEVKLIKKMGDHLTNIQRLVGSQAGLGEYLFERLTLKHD
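Steps: apoferritin (10 uM) was premixed with half-saturated 1-AMA in PBS, compounds were pin-transferred, plates stood 10 min at room temperature, fluorescence was read at 380/535 nm, and curves were fitted with a Hill equation.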
Pin1 inhibitor: human Pin1 inhibition; Q13526; Pin1 FP peptide displacement, HiFluor488, 10 min; Potency, µM (titrated, usually from 115 µM), most hits filed as inhibitors; 390,000 compounds, 0.009% hits; AID 504891; active = well fitted inhibition curve with a large enough effect in the polarisation, with a control signal flat, not every such curve was filed as active; inconclusive = small, poorly fitted or top-dose-only effect, or effect the other way, or a change in a side signal; inactive = no such curve, though single readings can be large or run the other way; the % refers to the polarisation
Target sequence (Q13526 whole entry, looked up): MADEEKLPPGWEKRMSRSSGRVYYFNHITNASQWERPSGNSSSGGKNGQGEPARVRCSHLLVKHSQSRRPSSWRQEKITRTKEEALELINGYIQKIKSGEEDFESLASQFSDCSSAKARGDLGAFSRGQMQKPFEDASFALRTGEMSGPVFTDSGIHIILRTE
Tb PGK inh: T. brucei PGK inhibition; Potency, µM (top dose mostly 57.5 µM), usual class: inhibitors; AID 602233; PGK/GAPDH coupled, Kinase-Glo luminescence, 60 min; 380,000 compounds, 0.043% hits; P07378; note: nearly all actives have a fitted effect of over 60% in size
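Recombinant glycosomal PGK reaction used 1,3-bisphosphoglycerate generated in-well by GAPDH (100nM final) in 100mM TEA pH 7.6, 5mM MgCl2, 0.01% Tween-20. After 60 minutes at room temperature, ATP was read by Kinase-Glo Plus luminescence end-point.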
FEN1 inh-1: human FEN1 inhibition; P39748; Recombinant FEN1 flap cleavage, fluorescence, 15 min; Potency, µM (series often up to 114 µM), usual class: inhibitors; 390,000 compounds, 0.35% hits; note: nearly all actives have a fitted effect of over 65% in size
Target sequence (P39748 whole entry, looked up): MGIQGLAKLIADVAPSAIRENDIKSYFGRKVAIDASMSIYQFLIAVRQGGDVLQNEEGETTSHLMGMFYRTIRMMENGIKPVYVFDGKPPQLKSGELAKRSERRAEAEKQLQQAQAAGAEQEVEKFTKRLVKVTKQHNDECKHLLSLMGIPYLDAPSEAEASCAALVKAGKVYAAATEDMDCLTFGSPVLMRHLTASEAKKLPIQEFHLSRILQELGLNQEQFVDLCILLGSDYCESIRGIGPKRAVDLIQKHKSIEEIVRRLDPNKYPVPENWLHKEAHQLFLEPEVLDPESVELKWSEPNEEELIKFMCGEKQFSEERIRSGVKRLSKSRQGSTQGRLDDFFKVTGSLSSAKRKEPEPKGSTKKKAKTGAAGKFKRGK
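In this screen, 50 nM flap DNA substrate was added to 10 nM FEN1 pretreated with compound for 15 min at room temperature; cleavage was followed with reads at 0 and 15 min, and Hill fitting gave concentration–response parameters.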
FEN1 inh-2: confirmation of human FEN1 inhibitors. shares compounds with FEN1 inh-1. FEN1 flap cleavage, TAMRA/BHQ2 fluorogenic DNA substrate. Potency, µM, most hits filed as inhibitors. 880 compounds, 79% hits. AID 720498; note: nearly all actives have a fitted effect of over 60% in size
Hits are given with their value; - = inactive; ? = inconclusive; . = not tested or not shown. Unless noted, calls come from the whole dose curve; as a rule, active = well fitted curve in the direction sought with a large enough effect; inconclusive = small, poorly fitted or top-dose-only effect, or another doubt; inactive = no such curve, though single readings can be large; an effect the other way counts as inactive or inconclusive.

SMILES	BCR signal inh	B2AR arrestin	Anesthetic bind	Pin1 inhibitor	Tb PGK inh	FEN1 inh-1	FEN1 inh-2
O=C(CNC(=O)c1ccccc1)N[C@@H](C(=O)Nc1cc(C(F)(F)F)ccc1Cl)c1ccccc1	.	.	.	-	.	.	.
Cc1ccccc1C1=C/C(=C(\SS/C(C(=O)c2ccc(OCC(=O)O)c(Cl)c2Cl)=C2\C=C(c3ccccc3C)SS2)C(=O)c2ccc(OCC(=O)O)c(Cl)c2Cl)SS1	.	.	.	.	?	56µM	?
Cc1cccc(Cn2cnc3c(cnn3C(C)(C)C)c2=O)c1F	.	.	.	.	.	-	.
O=C(O)CCCNc1cc(N2CCN(C(=O)c3ccco3)CC2)c2noc3c2c1C(=O)c1ccccc1-3	?	-	-	?	-	?	27
Cc1ccc(NS(=O)(=O)c2cc3c(cc2C)OCC(=O)N3)cc1C	.	.	.	-	.	.	.
O=C(O)c1cc(Cl)ccc1-c1ccc(/C=C/c2cc(C(F)(F)F)[nH]c(=O)n2)o1	-	-	-	?	-	?	60
COc1ccc(CCNC(=O)COC(=O)c2ccc([N+](=O)[O-])o2)cc1	-	-	.	?	-	?	17
CCCCCC(=O)NNC(=O)Nc1ccccc1	-	-	-	-	-	-	.
CN(C)C(CNC(=O)c1cc(-c2ccco2)nc2ccccc12)c1ccccc1 (stereo not given)	-	-	.	.	-	?	?
Cc1[nH]n(-c2ccccc2)c(=O)c1C=Nc1cnc2ccccc2c1	-	-	-	-	-	-	.
Nc1cc(S(=O)(=O)O)cc([N+](=O)[O-])c1O	-	-	-	?	?	?	?
CN(C)c1ccc(/C=C/c2ccc3cc(N(C)C)ccc3n2)cc1	.	.	.	.	.	-	.
CC(C)(C)OC(=O)Cc1nnc(-c2cc3ccccc3[nH]2)o1	.	.	.	-	.	.	.
O=C1CN(C(=O)COC(=O)c2ccc([N+](=O)[O-])o2)c2ccccc2N1	-	-	.	-	-	?	19
CC(C)CC(OC(=O)CNC(=O)c1ccccc1)C(=O)Nc1cc(C(F)(F)F)ccc1Cl (stereo not given)	.	.	.	-	.	.	.
CCN(CC(=O)Nc1c(F)cccc1F)C(=O)/C=C/c1ccc2ccccc2n1	-	-	.	.	?	50µM	76
COc1ccc(/C=C(\C#N)c2nc3ccccc3[nH]2)cc1O	-	-	?	-	-	-	.
COc1cccc(C2c3c(ncn(-c4ccccc4OC)c3=N)Oc3ccc4ccccc4c32)c1 (stereo not given)	.	.	.	-	.	.	.
O=C(COC(=O)c1ccc([N+](=O)[O-])o1)Nc1cccc(S(=O)(=O)N2CCCCC2)c1	-	-	?	-	-	?	30
CC1(C)C(=O)Nc2ccccc2N1C(=O)COC(=O)c1ccc([N+](=O)[O-])o1	-	-	.	-	-	20µM	19
O=c1ccc2c(-c3ccccc3)c3ccc(O)cc3oc-2c1	-	-	-	?	-	45µM	34
Cc1ccc(N[S+](=O)([O-])c2cc3c(cc2CCc2ccccc2)NC(=O)CO3)cc1C	.	.	.	-	.	.	.
CC/C(Cc1ccccc1)=N/NC(=O)CNC(=O)c1ccc(Cl)cc1Cl	-	-	?	-	-	-	.
CCOC(=O)/C=C1\CN(Cc2ccc(OC)cc2)S(=O)(=O)c2ccc(C(F)(F)F)cc21	.	.	.	.	.	-	.
CCN(CC)CCNC(=O)c1cc2c(-c3ccc(Cl)cc3)nn(C)c2s1	?	-	-	-	-	28µM	38
SMILES	BCR signal inh	B2AR arrestin	Anesthetic bind	Pin1 inhibitor	Tb PGK inh	FEN1 inh-1	FEN1 inh-2
NC(=O)C1CCN(c2ncc(-c3cccc(F)c3)s2)CC1	.	.	.	-	.	.	.
O=C(COC(=O)c1ccc([N+](=O)[O-])o1)NCCCc1ccccc1	-	-	.	-	-	?	19
CCc1c(C)nc(Nc2nc(C)c3ccc(OC)cc3n2)[nH]c1=O	-	-	-	-	-	-	.
CCN(CC)CCNC(=O)c1cc2c(-c3cccc(OC)c3)nn(C)c2s1	?	-	-	?	-	?	38
Cc1[nH]c2ccccc2c1/C=C/c1cc[n+](C)cc1	-	-	-	?	-	?	?
NS(=O)(=O)c1cc(C(=O)NC2CCSc3ccccc32)ccc1Cl (stereo not given)	-	-	-	.	1µM	2.8µM	3.8
CC(c1ccco1)N(C)c1ncnc2ccc(-c3ccc4c(c3)OCO4)cc12 (stereo not given)	.	.	.	-	.	.	.
CS(=O)(=O)c1ccc2c(c1)sc1nc(=O)c(/C=C3/C=CC(=O)C(O)=C3)c(N)n12	?	-	-	?	13µM	13µM	38
Cc1ccc(C(=O)OCC(=O)Nc2cccc(S(=O)(=O)N3CCCCC3)c2)o1	-	-	.	-	-	-	.
O=C(O)C1CCN(c2ncc(-c3ccc4c(c3)OCCCO4)s2)CC1	.	.	.	-	.	.	.
O=C(COC(=O)CNC(=O)c1ccc(Cl)cc1Cl)NCC1CCCO1 (stereo not given)	-	-	.	-	-	-	.
O=c1[nH]c(/C=C/c2ccc([N+](=O)[O-])cc2)c([N+](=O)[O-])c(=O)[nH]1	-	-	-	-	-	-	.
O=S1(=O)N=C(Oc2ccccc2C(F)(F)F)c2ccccc21	.	.	.	-	.	.	.
CCCCN(CC)CCNC(=O)c1cc2c(-c3ccc(Cl)cc3)nn(C)c2s1	-	-	?	-	-	45µM	38
COc1ccc2c(c1OC)C(=O)OC2	?	-	-	-	-	-	.
COc1ccc(/C=C2\CCCc3c2nc2ccccc2c3C(=O)O)cc1OC	-	-	-	.	.	.	.
COc1cccc(C2c3c(ncn(-c4ccc(C)cc4)c3=N)Oc3ccc4ccccc4c32)c1 (stereo not given)	.	.	.	-	.	.	.
O=C1CN(C(=O)COC(=O)c2ccc([N+](=O)[O-])s2)c2ccccc2N1	-	-	.	-	-	?	7.6
CCOc1ccc(N=Cc2c(C)[nH]n(-c3nc4ccccc4[nH]3)c2=O)cc1	?	-	-	?	?	?	?
O=C(Nc1cccc(-c2nn3c(=O)cc(N4CCNCC4)nc3s2)c1)C1CCNCC1	.	.	.	-	.	.	.
COc1ccccc1NC(=O)N1CCN(c2ccnc3cc(Cl)ccc23)CC1	?	-	-	-	-	-	.
COC(=O)c1ccc(Cn2ncc3c4sc(C)cc4n(C)c3c2=O)cc1	.	.	.	-	.	.	.
Cc1ccc(NC(=O)COC(=O)c2ccc([N+](=O)[O-])o2)cc1S(=O)(=O)N1CCCCC1	-	-	-	-	-	?	27
N#Cc1nc(NC2CCCC2)c2ncn(-c3cc(F)cc(F)c3)c2n1	.	.	.	-	.	.	.
Cc1ccc(NC(=O)c2ccc(-n3cccn3)c([N+](=O)[O-])c2)cc1	?	-	-	-	-	-	.
COC(=O)c1ccc(NC(=O)c2ccc(NC(=O)c3ccco3)cc2)cc1	?	-	-	-	-	?	?
O=C1c2ccc3c4c(ccc(c24)C(=O)N1NC(=O)C(F)(F)F)CC3	-	-	-	.	-	56µM	60

Compound activity from PubChem.
